Test results: PubChem BioAssay (NCI)
Compounds without any hit were thinned out: in the full panel of roughly 83,000, 20% have a hit.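 Values shown are percent growth following 48 h exposure of cells in 96-well plates to a single concentration of compound; below 10 was considered active.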 Values without a mark were called inactive. The source made the active and inactive calls.

How the values were obtained:
Experiment in all cases: NCI-60 one-dose screen, 48 h (100 = growth as untreated, 0 = no growth, -100 = all killed)
Details in all cases: 10 µM unless noted
[1] = test system: NCI-H23 lung
[2] = test system: NCI-H226 lung
[3] = test system: NCI-H322M lung
[4] = test system: HOP-62 NSCLC
[5] = test system: NCI-H460 lung
[6] = test system: HOP-92 NSCLC
[7] = test system: NCI-H522 lung
[8] = test system: A549/ATCC NSCLC
[9] = test system: 786-0 renal
[10] = test system: COLO 205 colon

| SMILES | growth [1] | growth [2] | growth [3] | growth [4] | growth [5] | growth [6] | growth [7] | growth [8] | growth [9] | growth [10] |
| --- | --- | --- | --- | --- | --- | --- | --- | --- | --- | --- |
| Cc1cccc(NC(=O)Nc2ccc(-n3cnc4cc(-c5ccc(O)cc5)ccc43)cc2)c1 | 27.7% | 62.6% | 69.8% | 39.3% | 9.07% (active) | 81.1% | 6.16% (active) | 24.9% | 36.2% | 69.1% |
| COc1ccc(NC(=O)c2cc(NCc3cc(O)ccc3O)ccc2O)cc1 | 90.4% | 97% | 91.1% | 101% | 87.2% | 106% | -0.814% (active) | 78.7% | 107% | 113% |
| COc1ccc(-c2nc3sccn3c2/C=C/C(=O)c2ccc3c(c2)OCO3)cc1 | 99.7% | 84.7% | 88.5% | 97.5% | 108% | 82.8% | 57.8% | 95% | 96.8% | 211% |
| O=C1Nc2cc(-c3ccc(NS(=O)(=O)c4ccccc4)cc3)ccc2/C1=C/c1ccc[nH]1 | 29.9% | 65.9% | 49.6% | 106% | 11.4% | 95.7% | 76.4% | 86.6% | 108% | 125% |
| O=C(c1nc2ccccc2[nH]1)C1C(c2ccc(Cl)cc2)C2CC3CCCC[C@H]3N2[C@@]12C(=O)Nc1cc(Cl)ccc12 (stereo not given in full) | 58.6% | 58.8% | 62.2% | 68.7% | 23.1% | 46.3% | 56.4% | 35.2% | 48.4% | 29.8% |
| Cn1c(N2NC(=O)C(N=Nc3ccc(S(N)(=O)=O)cc3)C2=O)nc(-c2ccco2)c(C#N)c1=O (stereo not given) | 70% | 94.9% | 107% | 96.4% | 103% | 32.3% | -40.5% (active) | 109% | 100% | 77.1% |
| CCN(Cc1ccccc1)c1ccc(C=O)cc1 | 96.3% | 2.99% (active) | 93.9% | 108% | 100% | 81.9% | 100% | 98.1% | 102% | 113% |
| O=C(O)c1ccc(-c2nn(-c3ccc(C(F)(F)F)cc3)cc2CNc2ccc(Oc3ccccc3)cc2)cc1 | 91.7% | 86.8% | 70.8% | 103% | 87.4% | 93.3% | 80.2% | 47.9% | 93.4% | 111% |
| O=C1Nc2cc(Cl)ccc2/C1=C\c1c(-c2ccc(F)cc2)nc2ccccn12 | -20.4% (active) | 7.11% (active) | 39.5% | 3.44% (active) | 0.0437% (active) | 69.8% | -51.5% (active) | 33.5% | 7.55% (active) | -33.1% (active) |
| Cn1cc(-c2csc(-c3c[nH]c4ccccc34)n2)c2ccnc(Cl)c21 | 86.9% | 60.5% | 88.9% | 119% | 74.2% | 64% | 52.5% | 59% | 59.1% | 46.7% |
| CN1[C@@H]2CC[C@H]1/C(=C\c1ccccc1)C(=O)/C2=C/c1ccccc1 | 29.7% | 45.8% | 51.2% | 95.8% | 13.8% | 84.3% | 48.2% | 45.3% | 45.3% | 12.9% |
| CCCCCCNC(=O)Nc1ccc2cc3ccc(NC(=O)NCCCCCC)cc3nc2c1 | -39% (active) | 79.5% | 22.8% | 18.1% | -11.9% (active) | 68.9% | -67.1% (active) | 23.7% | 27.5% | 17.5% |
| COc1cc(/C=C\c2cc(OC)c(OC)c(OC)c2)cc(N)c1OC | 83.6% | 97.8% | 81.3% | 79.8% | 104% | 78.4% | 58.6% | 93.1% | 82.3% | 104% |
| Nc1c(C(=O)Nc2cccc3cnccc23)sc2nc3c(cc12)CN(Cc1ccccc1)CC3 | 99.9% | 92.5% | 96.9% | 98.7% | 109% | 96.4% | 97.2% | 107% | 109% | 112% |
| COc1ccc(/C=C/c2nc(Nc3ccc(S(=O)(=O)NC(C)=O)cc3)c3ccccc3n2)cc1 | 85.9% | 84% | 38.6% | 81.2% | 64.7% | 67.8% | 76.3% | 42% | 83.6% | 49.7% |
| CN1CCN(C(=O)[C@]23CCC(C)(C)C[C@H]2C2=CC[C@@H]4[C@@]5(C)C/C(=C/c6ccncc6)C(=O)C(C)(C)[C@@H]5CC[C@@]4(C)[C@]2(C)CC3)CC1 | 72.4% | 68.7% | 87.6% | 83.1% | 33.1% | 41% | 55.9% | 43.8% | 67.2% | 41.9% |
| COc1ccc(N2CCN(c3ccc(NC4=C(Cl)C(=O)c5ncccc5C4=O)cc3)CC2)cc1 | 26.2% | 52.8% | 46.9% | 56.2% | 17.6% | 85.8% | 43.8% | 36.1% | 80.1% | 43% |
| CC1(C)NCCC[C@]2(C)[C@H]3CC(=O)[C@H]4[C@@H]5C[C@](C)(CO)CC[C@]5(C)CC[C@@]4(C)[C@]3(C)CC[C@@H]12 | 104% | 97.9% | 98.2% | 92.4% | 99.6% | 84% | 101% | 92% | 94% | 94.2% |
| COc1ccc(C/C(=C(\C)c2ccc(OCCN3CCCC3)cc2)c2ccc(OCCN3CCCC3)cc2)cc1 | 83.9% | 84.4% | 81.7% | 80.3% | 6.71% (active) | 26.4% | 56.8% | 69.3% | 69.1% | -25.8% (active) |
| CCCCCN1C=C/C(=C\C(=O)n2ccc3ccccc32)c2ccccc21 | 77% | 70.3% | 87.7% | 81.9% | 91% | 83.3% | 77% | 89.4% | 94.8% | 89.4% |
| CCCCCCCCOc1ccc(/C=N/Nc2cc(C)nc3ccc(Br)cc23)cc1 | 81.9% | 97.4% | 95.6% | 87.5% | 16.1% | 105% | 71.6% | 27.9% | 28.9% | 83.9% |
| COc1cc(NCCCCCNC(C)(C)C)c2ncccc2c1 | 93.1% | 86.5% | 93.3% | 92.7% | 111% | 79.4% | 67.8% | 88.1% | 95.6% | 110% |
| CCCCCCNC(=O)Oc1ccc(/C(=C(\C)c2ccccc2)c2ccc(OCCCN(C)C)cc2)cc1 | 82.8% | 104% | 75.2% | 98.3% | 39.1% | 83.7% | 88.9% | 72.7% | 71% | 58.1% |
| CCc1c2c(nc3ccc(OCc4ccc(B(O)O)cc4)cc13)-c1cc3c(c(=O)n1C2)COC(=O)[C@]3(O)CC | -35.8% (active) | -21.4% (active) | 15.7% | -17% (active) | 2.12% (active) | -4.54% (active) | -9.3% (active) | 7.22% (active) | -13.7% (active) | 13.6% |
